# Out of some 20,000 compounds screened, about 25 (0.1%) were called active. Many of the other results were omitted from the sample, so actives are more common in it than they were. A number with no mark means an inactive call. No stated cut-off is given here; in the data, active means % bound below about 75%; inactive means the rest.
# Biological target: Nucleoprotein (Rift valley fever virus (strain ZH-548 M12)) (UniProt P21700)
# Assay: inhibitors of RVFV nucleoprotein–RNA binding, primary screen, biochemical, fluorescence polarization (AID 651828)
# Settings: RVFV N-RNA binding, stronger effect = lower value, concentration not given here
# Sequence of Nucleoprotein (Rift valley fever virus (strain ZH-548 M12)) (P21700 whole entry, looked up): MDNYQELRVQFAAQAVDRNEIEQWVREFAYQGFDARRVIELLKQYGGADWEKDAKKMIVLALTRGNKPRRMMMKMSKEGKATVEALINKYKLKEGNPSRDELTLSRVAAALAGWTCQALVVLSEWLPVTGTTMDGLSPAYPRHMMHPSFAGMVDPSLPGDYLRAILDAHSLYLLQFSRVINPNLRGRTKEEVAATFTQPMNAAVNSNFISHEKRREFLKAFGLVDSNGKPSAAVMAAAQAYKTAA
row,Compound,% bound [%]
1,N#CCCSc1nccn1Cc1ccccc1,106
2,CS(=O)(=O)c1ccccc1C(=O)Nc1ccc2sccc2c1,96
3,CC(C)Sc1nnc(NC(=O)C(C)(C)C)s1,96.3
4,Cc1nc(NNC(=O)c2ccccc2)cc(-c2ccccc2)n1,91.7
5,O=c1[nH]c(O)c(C=Nc2ccccc2)c(=O)[nH]1,101
6,O=C1c2ccc(-c3nc4ccccc4c(=O)o3)cc2C(=O)N1c1ccc2c(c1)OCO2,90
7,CC(C)n1c(-c2ccncc2)n[nH]c1=S,98.6
8,COc1ccc(C(C)=CC(=O)C(C)(C)C)cc1,96.7
9,Cc1[nH]c2ccccc2c1SCC(=O)Nc1nccs1,108
10,OC1CCN(Cc2ccc[nH]2)CC1,95
11,COC(=O)Nc1ccc(S(=O)(=O)Nc2cc(OC)nc(OC)n2)cc1,95.6
12,CS(=O)(=O)NCCS(=O)(=O)N1CCN(c2ccccc2)CC1,97.1
13,O=C(CC(F)(F)F)Nc1ccccn1,94
14,O=C(Nc1ccc(C(=O)N2CCCc3ccccc32)cc1)c1ccco1,95.2
15,C=CCn1c(O)c(N=N)c2ccccc21,97.3
16,COc1ccc2oc(=O)c(S(=O)(=O)c3ccccc3)cc2c1,85
17,CCC(C)NC(=S)NC1CCCCC1 (centres undefined),112
18,CCc1ccc2[nH]c(=O)c(Cc3ccccc3)c(O)c2c1,98.2
19,CCSc1nc2ccccc2c(=O)n1C,96.2
20,O=C(Nc1c[nH]c2ccccc12)NC1CCCC1,94.2
21,O=C(O)c1cc(N=Cc2ccccc2)ccc1O,108
22,Cc1ccc(-c2nn3c(C)nnc3c3ccccc23)cc1S(=O)(=O)N1CCCC1,93.1
23,CCOC(=O)N1CCN(C(=S)Nc2ccc(Oc3ccccc3)cc2)CC1,92.1
24,CN(C(=O)c1cc2cccnc2n(C)c1=O)c1ccccc1,93.7
25,COc1ccc(N=Nc2c(-c3ccc(OC)cc3)[nH]oc2=O)cc1,75.1
26,O=C(CSc1ccc(-c2ccccc2)nn1)NCC1CCCO1 (centres undefined),91.3
27,CCSc1nc(=O)[nH]c2c1CCC2,92.2
28,Cc1cccc(N2CCN(C(=O)N(C)C)CC2)c1C,77.7
29,COc1c(C(=O)O/N=C(\N)c2cccs2)csc1Cl,95.1

# From PubChem BioAssay AID651828 (ICCB-Longwood Screening Facility, Harvard Medical School, 2012)
